# Results: PubChem BioAssay (Tox21)
# Several values for one entry are separate records, joined by “and”; a condition that tells them apart may be missing. Equal entries are not always repeated. Results filed as inconclusive are left out. Where a call stands in place of a potency, no number is given. Some compounds were tested as several samples or in several runs, with calls that do not always agree. Activity calls are given as the source filed them. Unless noted, the call rests on the fitted dose curve; in most records, active means well fitted curve in the direction sought with a large enough effect in the repeat runs; inconclusive means weak or mixed curves; inactive means no such curve, though single readings can be large; an effect the other way counts as inactive or inconclusive.
# Assays:
# [1] = Human pregnane X receptor (PXR) small molecule agonists, qHTS cell viability counter screen (AID 1346977); details: PXR-Luc HepG2 viability, CellTiter-Fluor, 24 h; series mostly up to 92.4 µM; further: nearly all actives have a fitted effect of over 50% in size; further: potency means the concentration at half of the fitted maximal effect
# Summary of the method: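 Same-well viability read: CellTiter-Fluor added after 23 hr compound exposure, fluorescence measured 1 hr later. Cells were PXR-Luc HepG2 seeded at 2,000/well in 5% charcoal-stripped FBS medium, rested 5 hr before dosing at 37 C.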
# [2] = Caspase-3/7 induction in HepG2 cells by small molecules, qHTS assay (AID 1346978); details: HepG2 caspase-3/7 activation, Caspase-Glo luminescence, 17 h; series mostly up to 92.4 µM; further: nearly all actives have a fitted effect of over 15% in size; further: potency means the concentration at half of the fitted maximal effect
# Summary of the method: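 Caspase-3/7 induction was measured by Caspase-Glo 3/7 luminescence (30 min, room temperature) after a 17 hr compound exposure of wild-type HepG2 cells seeded at 2,000 per well and pre-incubated 5 hr.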
# [3] = Caspase-3/7 induction in CHO-K1 cells by small molecules, qHTS cell viability counter screen (AID 1346979); details: CellTiter-Fluor fluorescence, 17 h; series mostly up to 92.4 µM; further: nearly all actives have a fitted effect of over 35% in size; further: potency means the concentration at half of the fitted maximal effect
# Summary of the method: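 Cytotoxicity counter screen: CellTiter-Fluor added to compound-treated wild-type CHO-K1 cells at 16 h (37C, 5% CO2), fluorescence measured 1 h later; same wells as caspase-3/7 measurement.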
# [4] = Caspase-3/7 induction in CHO-K1 cells by small molecules, qHTS assay (AID 1346980); details: CHO-K1 caspase-3/7 induction, Caspase-Glo luminescence, 17 h; series mostly up to 92.4 µM; further: nearly all actives have a fitted effect of over 15% in size; further: potency means the concentration at half of the fitted maximal effect
# Summary of the method: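 Luminescent Caspase-Glo 3/7 read (30min, room temperature) quantified apoptosis induction. Cells were wild-type CHO-K1, treated with compound for 17hr at 37 C and 5% CO2.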
# [5] = Caspase-3/7 induction in HepG2 cells by small molecules, qHTS cell viability counter screen (AID 1346981); details: CellTiter-Fluor fluorescence, 17 h; series mostly up to 92.4 µM; further: nearly all actives have a fitted effect of over 30% in size; further: potency means the concentration at half of the fitted maximal effect
# Summary of the method: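 HepG2, WT, 2,000 cells/well; 5 hr pre-incubation 37 C/5% CO2; compound pin-transferred from DMSO; 16 hr exposure; CellTiter-Fluor, 1 hr; fluorescence read.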
# [6] = biological target: Nuclear receptor subfamily 1 group I member 2 (Homo sapiens) (UniProt O75469); assay: Human pregnane X receptor (PXR) small molecule agonists, qHTS assay (AID 1346982); details: PXR-Luc HepG2, CYP3A4 luciferase reporter, 24 h; series mostly up to 92.4 µM; further: nearly all actives have a fitted effect of over 35% in size; further: potency means the concentration at half of the fitted maximal effect
# Sequence of Nuclear receptor subfamily 1 group I member 2 (Homo sapiens) (O75469 whole entry, looked up): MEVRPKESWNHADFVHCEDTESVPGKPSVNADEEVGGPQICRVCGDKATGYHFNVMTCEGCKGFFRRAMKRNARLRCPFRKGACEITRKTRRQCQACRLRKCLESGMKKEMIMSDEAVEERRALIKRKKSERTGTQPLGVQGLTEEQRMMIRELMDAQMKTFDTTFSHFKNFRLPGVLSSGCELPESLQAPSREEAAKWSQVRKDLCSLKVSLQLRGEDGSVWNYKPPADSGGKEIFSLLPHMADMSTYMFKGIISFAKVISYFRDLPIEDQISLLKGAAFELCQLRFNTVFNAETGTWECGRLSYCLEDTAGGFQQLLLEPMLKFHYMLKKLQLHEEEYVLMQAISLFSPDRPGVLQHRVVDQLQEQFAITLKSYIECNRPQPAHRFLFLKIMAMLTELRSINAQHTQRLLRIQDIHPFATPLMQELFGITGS
# Summary of the method: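 Luciferase signal from ONE-Glo (30 min, room temperature) measured activation of hPXR-driven CYP3A4 reporter expression in PXR-Luc HepG2 cells treated with compounds for 24 hr at 37 C.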
# [7] = biological target: Acetylcholinesterase (Homo sapiens) (UniProt P22303); assay: Acetylcholinesterase (AChE) small molecule antagonists: colormetric cell-based qHTS assay (AID 1347395; calls by dose curve; further: nearly all actives have a fitted effect of over 30% in size; further: potency means the concentration at half of the fitted maximal effect); details: SH-SY5Y cells AChE activity, colorimetric (Ellman); series mostly up to 115 µM
# Sequence of Acetylcholinesterase (Homo sapiens) (P22303 whole entry, looked up): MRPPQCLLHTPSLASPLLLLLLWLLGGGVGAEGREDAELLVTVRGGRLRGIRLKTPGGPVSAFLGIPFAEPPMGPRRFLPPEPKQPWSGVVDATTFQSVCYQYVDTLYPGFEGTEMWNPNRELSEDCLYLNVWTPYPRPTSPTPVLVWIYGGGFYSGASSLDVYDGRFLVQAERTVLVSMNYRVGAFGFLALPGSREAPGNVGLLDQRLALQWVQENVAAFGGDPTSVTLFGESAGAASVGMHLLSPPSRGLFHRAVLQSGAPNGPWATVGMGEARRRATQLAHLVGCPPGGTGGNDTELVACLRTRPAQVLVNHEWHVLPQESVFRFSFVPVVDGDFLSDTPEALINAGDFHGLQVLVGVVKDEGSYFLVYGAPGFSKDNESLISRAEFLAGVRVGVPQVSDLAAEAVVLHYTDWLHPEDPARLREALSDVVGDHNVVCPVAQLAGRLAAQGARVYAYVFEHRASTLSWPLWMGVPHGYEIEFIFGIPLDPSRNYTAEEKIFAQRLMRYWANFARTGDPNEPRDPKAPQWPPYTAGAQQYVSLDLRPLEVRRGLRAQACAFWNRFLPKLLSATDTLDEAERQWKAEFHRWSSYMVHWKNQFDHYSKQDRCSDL
# Summary of the method: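 Colorimetric readout: DTNB quantifies thiocholine from acetylthiocholine hydrolysed by endogenous AChE of SH-SY5Y cells (2,000/well, plated overnight). Compound pretreatment 30 min, substrate incubation 90 min, both 37 C.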
# [8] = biological target: Nuclear receptor subfamily 1 group I member 2 (Rattus norvegicus) (UniProt Q9R1A7); assay: Rat pregnane X receptor (rPXR) activation by small molecules, qHTS assay (AID 1346983); details: rPXR luciferase reporter cells, One-Glo luminescence, 24 h; stronger effect = higher value; further: nearly all actives have a fitted effect of over 20% in size
# Sequence of Nuclear receptor subfamily 1 group I member 2 (Rattus norvegicus) (Q9R1A7 whole entry, looked up): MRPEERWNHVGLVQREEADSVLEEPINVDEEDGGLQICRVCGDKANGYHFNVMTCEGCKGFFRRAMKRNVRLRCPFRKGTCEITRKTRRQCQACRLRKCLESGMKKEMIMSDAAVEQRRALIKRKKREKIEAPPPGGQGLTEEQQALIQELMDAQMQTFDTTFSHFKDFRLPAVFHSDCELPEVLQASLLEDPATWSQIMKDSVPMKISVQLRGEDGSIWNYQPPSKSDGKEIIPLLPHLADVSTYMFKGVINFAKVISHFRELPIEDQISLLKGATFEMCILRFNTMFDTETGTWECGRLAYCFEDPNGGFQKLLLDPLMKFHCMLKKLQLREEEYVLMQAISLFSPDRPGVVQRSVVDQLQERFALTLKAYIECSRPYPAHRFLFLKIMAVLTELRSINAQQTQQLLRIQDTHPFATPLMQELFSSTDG
# Summary of the method: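 Luminescent readout (One-Glo luciferase, 30 min room temperature) followed 24 hr compound treatment at 37 C of rPXR cells plated 2,000 per well and preincubated 5hr; qHTS format with compounds delivered in DMSO.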
# [9] = biological target: Nuclear receptor subfamily 1 group I member 2 (Homo sapiens) (UniProt O75469); assay: CYP3A4 induction through human pregnane X receptor (PXR) by small molecules, qHTS assay (AID 1346984); details: DPX-2 HepG2 PXR, CYP3A4-luciferin luminescence, 24 h; series mostly up to 46.1 µM; further: nearly all actives have a fitted effect of over 40% in size
# Summary of the method: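 Luminescence readout: luciferase signal after One-Glo (30 min, room temperature), following 3 h at 37C with 3uM final Luciferin-IPA P450 substrate. Cells were DPX-2 (HepG2, PXR/CYP3A4-luc co-transfected) dosed for 24 h.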
# [10] = biological target: Nuclear receptor subfamily 1 group I member 2 (Homo sapiens) (UniProt O75469); assay: Human pregnane X receptor (PXR) activation by small molecules, qHTS assay (AID 1346985); details: DPX-2 HepG2 CYP3A4-luciferase, 24 h; series mostly up to 38.3 µM; further: nearly all actives have a fitted effect of over 40% in size; further: potency means the concentration at half of the fitted maximal effect
# Summary of the method: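 DPX-2 cells (HepG2 co-transfected with a PXR response element and a CYP3A4-promoter luciferase construct) were seeded at 2,000 per well, rested 5 hr at 37C, then exposed to DMSO-dissolved compounds for 24 hr. Activation was read as luciferase luminescence.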
Compound,Potency [1],Potency [2],Potency [3],Potency [4],Potency [5],Potency [6],Potency [7],max activation [8],outcome [9],Potency [10]
CC(Cl)(Cl)C(=O)O,inactive,inactive,inactive,inactive,inactive,inactive and 61.3 µM (active),inactive,,,
CCCCn1cc[n+](C)c1,inactive,inactive,inactive,inactive,inactive,,,,,
O=C(O)c1ccccc1O,inactive,inactive,inactive,inactive,inactive,,,,,
Cc1cc(Cl)ccc1N,inactive,inactive,inactive,inactive,inactive,,,,,
CCCC[n+]1ccccc1,inactive,inactive,inactive,inactive,inactive,inactive,,,,
COc1ccc(N)cc1,inactive,inactive,inactive,inactive,inactive,,,,,
Nc1ccccc1,inactive,inactive,inactive,inactive,inactive,inactive,,,,
O=S(=O)(O)O,inactive,inactive,inactive,inactive,inactive,,,,,
CCCC[n+]1ccc(C)cc1,inactive and 6.12 µM (active),inactive and 54.2 µM (active),inactive and 54.2 µM (active),inactive,inactive and 19.4 µM (active),,,,,
Nc1ccc(Cl)cc1,inactive,inactive,inactive,inactive,inactive,inactive and 62.2 µM (active),inactive,,,
CCCC[n+]1ccccc1C,inactive,inactive,inactive,inactive,inactive,inactive,,,,
N#CS,inactive,inactive,inactive,inactive,inactive,,,,,
CC[N+](CC)(CC)CC,inactive,inactive,inactive,inactive,inactive,,,-1.28% (inactive),,
C[N+](C)(C)Cc1ccccc1,inactive,inactive,inactive,inactive,inactive,inactive,inactive,,,
CCCC[N+]1(C)CCCCC1,inactive,inactive,inactive,inactive,inactive,inactive,inactive,,,
COP(=O)(OC)OC=C(Cl)Cl,inactive,inactive,inactive,inactive,inactive,,,0.647% (inactive),inactive,inactive
O=[N+]([O-])O,inactive,inactive,inactive,inactive,inactive,,,,,
COP(=O)(OC)C(O)C(Cl)(Cl)Cl (stereo not drawn),inactive,inactive,inactive,inactive,inactive,,,,,
COc1ccccc1N,inactive,inactive,inactive,inactive,inactive,,,,,
O=C(O)CC(O)(CC(=O)O)C(=O)O,inactive,inactive,inactive,inactive,inactive,,,,,
CCNc1nc(Cl)nc(NCC)n1,inactive,inactive,inactive,inactive,inactive,inactive,31.9 µM (active) and inactive,-2% (inactive),inactive,inactive
CC(=O)O,inactive,inactive,inactive,inactive,inactive,,,,,

Compound,Potency [1],Potency [2],Potency [3],Potency [4],Potency [5],Potency [6],Potency [7],max activation [8],outcome [9],Potency [10]
CCC[N+]1(C)CCCC1,inactive,inactive,inactive,inactive,inactive,,,,,
CCCCn1cc[n+](C)c1C,inactive,inactive,inactive,inactive,inactive,,,,,
CN(C)[C@@H]1C(=O)C(C(N)=O)=C(O)[C@@]2(O)C(=O)C3=C(O)c4c(O)cccc4[C@@](C)(O)[C@H]3[C@H](O)[C@@H]12,inactive,inactive,inactive,inactive,inactive,,,-4.55% (inactive) and -1.55% (inactive),inactive,inactive
CCCC[N+]1(C)CCCC1,inactive,inactive,inactive,inactive,inactive,,,,,
O=C(O)c1nc(Cl)ccc1Cl,inactive,inactive,inactive,inactive,inactive,inactive,inactive,,,
CCCCCCn1cc[n+](C)c1,13.9 µM (active),inactive,inactive,inactive,inactive,inactive and 12.4 µM (active) and 7.57 µM (active),,,,
O=[N+]([O-])c1ccccc1O,inactive,inactive,inactive,inactive,inactive,inactive,inactive,,,
CCCC[n+]1cccc(C)c1,inactive,inactive,inactive,inactive,inactive,inactive,,,,
CCCCCCCCCCCC(=O)O,inactive,inactive,inactive,inactive,inactive,inactive,inactive,,,
CCCCCCCCn1cc[n+](C)c1,9.68 µM (active) and 7.76 µM (active) and 8.72 µM (active),inactive,54.1 µM (active) and 49 µM (active) and 55 µM (active),inactive,inactive,,,,,
CCCCCCCCCCCCCCCCn1cc[n+](C)c1,,inactive,,inactive,,,inactive,,,
O=C(O)C(Cl)Cl,inactive,inactive,inactive,inactive,inactive,,inactive,-1.74% (inactive),inactive,inactive
CCCCCCCCCCn1cc[n+](C)c1,2.76 µM (active),inactive,,inactive,inactive,,39.8 µM (active) [middle of 6 runs],,,
C[C@]12CCC(=O)C=C1CC[C@@H]1[C@@H]2CC[C@]2(C)C(=O)CC[C@@H]12,inactive,inactive,23.9 µM (active) and inactive,inactive,inactive,,inactive,-1.07% (inactive),inactive,inactive
O=P1(N(CCCl)CCCl)NCCCO1 (stereo not drawn),inactive,inactive,inactive,inactive,inactive,,inactive,,,
O=c1[nH]c(=O)n(Cl)c(=O)n1Cl,inactive,inactive,inactive,inactive,inactive,,inactive,0.0078% (inactive),inactive,inactive
O=C(O)C(Cl)(Cl)Cl,inactive,inactive,inactive,inactive,inactive,,inactive,-1.14% (inactive),inactive,inactive
CCCCCC[n+]1ccccc1,,inactive,inactive,inactive,inactive,,,,,
Oc1cccc2cccnc12,,54.8 µM (active) and inactive and 10.6 µM (active),,inactive,inactive,,,-0.611% (inactive),,
Nc1ccc(-c2ccc(N)c(Cl)c2)cc1Cl,3.98 µM (active) and 54.5 µM (active),13.8 µM (active),68.9 µM (active) and 1.43 µM (active) and 48.6 µM (active),inactive,9.04 µM (active) and 54.5 µM (active),,inactive,,,
O=C(O)CCl,inactive,inactive,inactive,inactive,inactive,,inactive,,,
CCn1cc[n+](C)c1C,inactive,inactive,inactive,inactive,inactive,,inactive,,,

Compound,Potency [1],Potency [2],Potency [3],Potency [4],Potency [5],Potency [6],Potency [7],max activation [8],outcome [9],Potency [10]
O=c1nc(O)n(Cl)c(=O)n1Cl,inactive,inactive,inactive,inactive,inactive,,inactive,,,
CCC(=O)C(CC(C)N(C)C)(c1ccccc1)c1ccccc1 (stereo not drawn),27.4 µM (active),inactive,inactive,inactive,,,inactive,,,
CCCCCCCCCCCCn1cc[n+](C)c1,,43.6 µM (active) and inactive,,inactive,24.5 µM (active) and inactive,,,,,
CC[n+]1ccccc1,inactive and 6.06 µM (active),inactive,inactive and 763 nM (active),inactive,inactive and 19.2 µM (active),,inactive,,,
Cc1cc(Cl)ccc1OCC(=O)O,inactive,inactive,inactive,inactive,inactive,,inactive,,,
Nc1ccc(-c2ccc(N)cc2)cc1,inactive,inactive,inactive,inactive,inactive,,inactive,,,
O=C(O)COc1ccc(Cl)cc1Cl,inactive,inactive,inactive,inactive,inactive,,inactive,,,
CCCn1cc[n+](C)c1,inactive,inactive,inactive,inactive,inactive,,inactive,,,
CCOP(=S)(OCC)Oc1ccc2c(C)c(Cl)c(=O)oc2c1,inactive,inactive,inactive,inactive,inactive,,22.7 µM (active) and 12.6 µM (active) and inactive,9.05% (inactive),inactive,14.1 µM (active)
OCCOc1ccccc1,inactive,inactive,inactive,inactive,inactive,,inactive,-2.05% (inactive),inactive,inactive
C1CCC(NC2CCCCC2)CC1,inactive,inactive,inactive,inactive,inactive,,inactive,-0.555% (inactive),inactive,inactive
CCCCCCCCCCCCCC[P+](CCCCCC)(CCCCCC)CCCCCC,3.87 µM (active) and 6.16 µM (active) and 1.72 µM (active),inactive,4.35 µM (active) and 6.16 µM (active) and 2.73 µM (active),inactive and 13.8 µM (active),13.7 µM (active) and 19.5 µM (active) and inactive,,71.3 µM (active) and 80.3 µM (active) and inactive,,,
CCC[N+]1(C)CCCCC1,inactive,inactive,inactive,inactive,inactive,,inactive,,,
COCC(=O)N(c1c(C)cccc1C)C(C)C(=O)OC (stereo not drawn),inactive,inactive,inactive,inactive,inactive,,inactive,0.174% (inactive),,
CNC,inactive,inactive,inactive,inactive,inactive,,inactive,,,
CC(=O)[O][Hg][c]1ccccc1,2.24 µM (active) and 3.06 µM (active) and 4.73 µM (active),inactive,762 nM (active) and 1.09 µM (active) and 1.88 µM (active),inactive,5.4 µM (active) and 5.45 µM (active) and 11.9 µM (active),,inactive,-23.3% (inactive),inactive,10 µM (active)
CCCCCCCCCCCCOS(=O)(=O)O,inactive,inactive,inactive,inactive,inactive,,inactive,,inactive,inactive
C=CCOC(Cn1ccnc1)c1ccc(Cl)cc1Cl (stereo not drawn),48.6 µM (active),inactive,48.7 µM (active) and 38.6 µM (active),inactive,inactive,,inactive,,inactive,
Cc1cc(-c2ccc(N)c(C)c2)ccc1N,inactive,inactive,inactive,inactive,inactive,,inactive,,,
Oc1ccccc1-c1ccccc1,inactive,inactive,inactive,inactive,inactive,,inactive,-1.27% (inactive),inactive,inactive
CC[N+]1(C)CCCC1,inactive,inactive,inactive,inactive,inactive,,inactive and 22.4 µM (active),,,
